PubChem BioAssay
Active and inactive are the calls of the source. Unless noted, no rule for the calls is given here.

Tests used:
[1] = compounds binding Alexa647 anti-His antibody – biochemical, small-molecule microarray, 635 nm fluorescence, artefact control for SMM control protein annotation, primary screen (AID 1128); settings: higher = more signal;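 also: score merges feature fluorescence with signal-to-noise for each printed compound spot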
[2] = system: Human papillomavirus type 1a E7 protein (residues 1-88); assay: HPV1a E7 small-molecule binders, primary screen, biochemical, small-molecule microarray, residues 1-88, 635 nm (AID 1129); settings: small-molecule microarray binding, fluorescence 635 nm; higher = more signal
[3] = target: Focal adhesion kinase 1 (Homo sapiens) (UniProt Q05397); assay: PTK2 protein binding on printed compound slides – biochemical, small-molecule microarray, 635/667 nm fluorescence, BSA, DTT, primary screen (AID 1130); settings: 635 nm fluorescence, higher = more signal;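 also: composite of spot emission at 667 nm and signal to noise over triplicate slides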
Sequence of Focal adhesion kinase 1 (Homo sapiens) (Q05397 whole entry, looked up): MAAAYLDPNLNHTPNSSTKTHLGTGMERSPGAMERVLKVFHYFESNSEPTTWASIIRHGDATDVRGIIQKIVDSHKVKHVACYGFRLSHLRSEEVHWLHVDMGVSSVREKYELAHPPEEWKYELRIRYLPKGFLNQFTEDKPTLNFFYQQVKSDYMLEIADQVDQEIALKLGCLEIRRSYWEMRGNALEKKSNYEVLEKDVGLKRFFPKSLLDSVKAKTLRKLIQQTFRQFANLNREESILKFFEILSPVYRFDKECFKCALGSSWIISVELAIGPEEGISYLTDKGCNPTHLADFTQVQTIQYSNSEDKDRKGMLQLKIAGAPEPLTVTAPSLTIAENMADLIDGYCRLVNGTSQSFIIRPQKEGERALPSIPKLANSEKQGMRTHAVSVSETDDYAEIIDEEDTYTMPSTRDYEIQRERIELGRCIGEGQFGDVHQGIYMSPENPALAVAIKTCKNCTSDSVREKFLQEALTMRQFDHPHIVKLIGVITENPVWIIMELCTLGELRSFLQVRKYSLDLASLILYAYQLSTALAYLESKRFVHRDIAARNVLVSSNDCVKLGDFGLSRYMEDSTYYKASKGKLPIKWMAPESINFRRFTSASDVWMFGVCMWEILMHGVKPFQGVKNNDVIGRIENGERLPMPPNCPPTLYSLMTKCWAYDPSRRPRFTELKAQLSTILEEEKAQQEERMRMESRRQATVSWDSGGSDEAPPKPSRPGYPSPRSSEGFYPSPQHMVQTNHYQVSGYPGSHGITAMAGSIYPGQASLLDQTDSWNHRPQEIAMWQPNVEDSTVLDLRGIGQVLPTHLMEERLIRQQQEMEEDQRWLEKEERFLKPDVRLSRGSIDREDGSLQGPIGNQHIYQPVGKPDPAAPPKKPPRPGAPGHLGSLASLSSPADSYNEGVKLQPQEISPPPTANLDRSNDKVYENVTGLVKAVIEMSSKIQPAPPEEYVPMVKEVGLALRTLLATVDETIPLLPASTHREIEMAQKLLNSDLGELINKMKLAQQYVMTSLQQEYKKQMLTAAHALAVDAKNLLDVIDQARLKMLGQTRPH

[4] = system: Fibrinogen (Alexa647-labelled); assay: Alexa647-fibrinogen binding to printed small molecules – biochemical, small-molecule microarray, 635/667 nm fluorescence, artefact control for SMM control-protein annotation, profiling panel (AID 1131); settings: fibrinogen-A647 binding fluorescence, higher = more signal;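 also: z-score merges 667 nm fluorescence with per-spot signal-to-noise over triplicate slides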
[5] = target: Follistatin (Homo sapiens) (UniProt P19883); assay: FST protein binding to printed compounds – biochemical, small-molecule microarray, 635/667 nm fluorescence, primary screen (AID 1132); settings: 635 nm fluorescence, higher = more signal
Sequence of Follistatin (Homo sapiens) (P19883 whole entry, looked up): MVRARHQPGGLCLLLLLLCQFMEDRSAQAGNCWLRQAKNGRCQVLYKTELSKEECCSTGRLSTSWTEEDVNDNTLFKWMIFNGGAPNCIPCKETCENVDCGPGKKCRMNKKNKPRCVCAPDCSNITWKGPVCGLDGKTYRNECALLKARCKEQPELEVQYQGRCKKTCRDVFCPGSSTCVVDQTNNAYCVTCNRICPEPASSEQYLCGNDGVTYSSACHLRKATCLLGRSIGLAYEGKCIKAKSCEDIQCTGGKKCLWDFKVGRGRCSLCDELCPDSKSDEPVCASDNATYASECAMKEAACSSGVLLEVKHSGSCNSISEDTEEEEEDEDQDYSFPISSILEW

[6] = target: Fibroblast growth factor 2 (Homo sapiens) (UniProt P09038); assay: basic fibroblast growth factor binding to printed compounds – biochemical, small-molecule microarray, 635/667 nm fluorescence, primary screen (AID 1133); settings: FGF2, fluorescence 635/667, higher = more signal
Sequence of Fibroblast growth factor 2 (Homo sapiens) (P09038 whole entry, looked up): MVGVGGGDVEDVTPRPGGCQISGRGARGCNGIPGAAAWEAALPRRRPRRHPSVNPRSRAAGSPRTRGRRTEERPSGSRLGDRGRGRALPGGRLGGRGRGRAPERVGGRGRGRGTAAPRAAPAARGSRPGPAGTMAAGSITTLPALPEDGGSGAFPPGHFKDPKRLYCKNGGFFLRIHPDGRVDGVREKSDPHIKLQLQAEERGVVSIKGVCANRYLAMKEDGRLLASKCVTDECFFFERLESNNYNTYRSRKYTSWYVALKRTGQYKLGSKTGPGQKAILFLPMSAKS

[7] = JC-1 mitochondrial potential readout, lung cancer cells – cell-based, A549, JC-1 fluorescence, basal, 24 h, 100 nL, profiling panel (AID 1138); settings: higher = more signal;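 also: A549 lung adenocarcinoma cells under basal conditions with no added stimulus; test concentration not given here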
[8] = system: Lefty1; assay: Lefty1 protein binding to printed compounds – biochemical, small-molecule microarray, 635/667 nm fluorescence, primary screen (AID 1139); settings: fluorescence 635/667, higher = more signal
[9] = system: wheat germ agglutinin (Triticum aestivum), Alexa647-labelled; assay: Alexa647-WGA lectin binding to printed small molecules – biochemical, small-molecule microarray, 635/667 nm fluorescence, artefact control for SMM control-protein annotation, profiling panel (AID 1140); settings: WGA-A647 binding, 635 nm fluorescence, higher = more signal;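 also: score merges 667 nm feature emission with signal to noise over triplicate slides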
[10] = target: Luciferin 4-monooxygenase (Photinus pyralis) (UniProt P08659); assay: inhibition of purified Photinus pyralis luciferase – biochemical, luminescence, purified enzyme, 2006 set, primary screen (AID 1141); settings: purified firefly luciferase, SteadyGlo luminescence, 30 min; higher = more signal, called active from +8 up or from −8 down;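 also: cell-free assay with purified firefly luciferase at 100 ng per well in PBS; test concentration not given here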
Sequence of Luciferin 4-monooxygenase (Photinus pyralis) (P08659 whole entry, looked up): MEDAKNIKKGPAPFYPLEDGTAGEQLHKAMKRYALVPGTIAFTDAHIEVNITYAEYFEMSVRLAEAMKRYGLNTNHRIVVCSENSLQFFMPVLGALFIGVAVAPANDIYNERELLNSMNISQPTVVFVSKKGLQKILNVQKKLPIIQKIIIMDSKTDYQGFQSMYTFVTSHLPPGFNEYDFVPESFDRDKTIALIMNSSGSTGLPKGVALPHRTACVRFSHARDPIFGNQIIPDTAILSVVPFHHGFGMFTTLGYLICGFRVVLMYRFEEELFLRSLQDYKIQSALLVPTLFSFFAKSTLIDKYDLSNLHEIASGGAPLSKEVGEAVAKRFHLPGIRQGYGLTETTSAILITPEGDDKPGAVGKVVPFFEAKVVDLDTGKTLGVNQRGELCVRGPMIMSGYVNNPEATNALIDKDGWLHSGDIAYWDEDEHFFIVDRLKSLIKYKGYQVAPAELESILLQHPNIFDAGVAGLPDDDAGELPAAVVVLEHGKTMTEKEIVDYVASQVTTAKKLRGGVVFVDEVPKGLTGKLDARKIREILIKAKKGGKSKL

[11] = system: Wnt5a (protein binding on small-molecule microarray); assay: small molecules binding Wnt5a protein – biophysical, small-molecule microarray, 635/667 nm fluorescence, primary screen (AID 1142); settings: 635 nm fluorescence, higher = more signal;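 also: fluorescence read at 667 nm with signal to noise per printed feature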
[12] = ATP-based viability of Huh7 replicon cells – cell-based, CellTiter-Glo luminescence, basal, 48 h, cytotoxicity control for HCV replication inhibitor project, primary screen (AID 1143); settings: higher = more signal, called active from +8 up or from −8 down;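 also: Huh7 hepatoma cells carrying a hepatitis C replication reporter with no stimulus; test concentration not given here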
[13] = Pseudomonas biofilm growth suppression – PAO1 strain, BacTiter-Glo luminescence, LB-PBS, primary screen (AID 1144); settings: P. aeruginosa PAO1 biofilm, 12 h, higher = more signal
[14] = basal CRE-LacZ reporter activity in PC12 – cell-based, unstimulated, primary screen (AID 1145); settings: no forskolin, luminescence, 4.5 h, higher = more signal, called active from +8 up or from −8 down
[15] = forskolin-driven CRE-LacZ activity in PC12 – cell-based, CRE-LacZ reporter, forskolin-stimulated, primary screen (AID 1146); settings: luminescence, 4.5 h, higher = more signal, called active from +8 up or from −8 down;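 also: PC12 cells with 6xCRE LacZ reporter stimulated by forskolin 10 µM; beta-galactosidase reporter signal reflecting CREB driven transcription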
[16] = target: Streptavidin (Streptomyces avidinii) (UniProt P22629); assay: compounds binding control protein streptavidin – biophysical, small-molecule microarray, 635/667 nm fluorescence, artefact control for SMM compound annotation, primary screen (AID 1147); settings: higher = more signal;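 also: signal reflects streptavidin binding to arrayed compounds as a control protein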
Sequence of Streptavidin (Streptomyces avidinii) (P22629 whole entry, looked up): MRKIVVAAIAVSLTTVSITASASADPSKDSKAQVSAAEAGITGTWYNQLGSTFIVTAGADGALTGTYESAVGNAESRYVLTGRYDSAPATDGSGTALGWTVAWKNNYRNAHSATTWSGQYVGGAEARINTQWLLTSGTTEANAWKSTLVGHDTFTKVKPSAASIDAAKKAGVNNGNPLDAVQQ

[17] = probe aInhba binding on compound microarray – biochemical, small-molecule microarray, 635/667 nm fluorescence, primary screen (AID 1148); settings: higher = more signal;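 also: score merges 667nm spot fluorescence with signal-to-noise for antibody binding to printed compounds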
[18] = target: Torsin-1A (Homo sapiens) (UniProt O14656); assay: TOR1A wild-type binding on microarray – cell lysate, small-molecule microarray, lysate, 635/667 nm, primary screen (AID 1149); settings: COS7 hTOR1A-WT lysate, 635 nm fluorescence, higher = more signal
Sequence of Torsin-1A (Homo sapiens) (O14656 whole entry, looked up): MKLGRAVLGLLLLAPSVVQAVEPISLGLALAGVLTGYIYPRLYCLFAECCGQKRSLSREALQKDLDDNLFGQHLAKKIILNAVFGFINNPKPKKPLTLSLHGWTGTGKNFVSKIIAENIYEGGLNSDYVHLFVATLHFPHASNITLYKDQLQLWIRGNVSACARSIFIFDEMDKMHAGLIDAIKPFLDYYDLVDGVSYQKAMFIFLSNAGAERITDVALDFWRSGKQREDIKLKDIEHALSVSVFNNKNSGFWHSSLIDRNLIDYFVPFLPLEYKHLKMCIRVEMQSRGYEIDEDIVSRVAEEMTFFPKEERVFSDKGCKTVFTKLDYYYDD

[19] = target: Torsin-1A (Homo sapiens) (UniProt O14656); assay: torsin A mutant lysate binding on microarrays – cell lysate, small-molecule microarray, COS7 lysate, 635/667 nm fluorescence, primary screen (AID 1150); settings: COS7 hTOR1A mutant lysate, 635 nm fluorescence, higher = more signal;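 also: score pools 667 nm emission and signal to noise measuring lysate protein binding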
[20] = system: Sonic hedgehog protein (Shh); assay: Sonic hedgehog microarray binding compounds – biochemical, small-molecule microarray, 635/667 nm fluorescence, primary screen (AID 1151); settings: 635 nm fluorescence, higher = more signal;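 also: Shh protein binding to compounds spotted on small-molecule microarray slides; score combines spot fluorescence intensity with signal-to-noise across triplicate slides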

SMILES | composite z-score [1] | composite z-score [2] | composite z-score [3] | composite z-score [4] | composite z-score [5] | composite z-score [6] | z-score [7] | composite z-score [8] | composite z-score [9] | z-score [10] | composite z-score [11] | z-score [12] | z-score [13] | z-score [14] | z-score [15] | composite z-score [16] | composite z-score [17] | composite z-score [18] | composite z-score [19] | composite z-score [20]
CN(C)CCCNC(=O)[C@@H]1c2ccccc2C(=O)N(C2Cc3ccccc3C2)[C@H]1c1ccc(CO)cc1 | 0.0265 | 1.11 | 0.726 | 0.784 | 0.27 | -0.139 | 2.07 | -0.199 | 0.164 | -0.825 (inactive) | -0.128 | -0.701 (inactive) | 0.491 (inactive) | -0.502 (inactive) | -1.14 (inactive) | 0.359 | 0.217 | 0.798 | 0.802 | 0.318
C=C(CC1([C@@H](NP(=O)(c2ccccc2)c2ccccc2)[C@H]2C[C@@H]2CCN(C(=O)OCC)S(=O)(=O)c2ccc(C)cc2)CC1)c1ccccc1 | 1.74 | 1.22 | 1.15 | 0.781 | 0.712 | -0.804 | 0.782 | -0.162 | 0.593 | 2.49 (inactive) | 0.302 | -3.37 (inactive) | 0.83 (inactive) | -0.196 (inactive) | 0.108 (inactive) | 1.27 | 0.199 | -0.423 | 0.0999 | -1.18
O=C1OCCC=C[C@H]2OC34C=CCN(CCN5CCOCC5)C(=O)[C@H]3N(CCCO)C(=O)[C@@H]4C12 (stereo not given in full) | 0.0466 | -1.11 | -0.251 | -0.0881 | -0.0312 | -1.26 | -0.962 | -0.0933 | -0.458 | -0.552 (inactive) | -0.543 | -2.19 (inactive) | -0.561 (inactive) | -0.354 (inactive) | 1.74 (inactive) | -0.613 | -0.0066 | -1.78 | -1.33 | 0.243
CCCCC(O)C1C=CC2C(=O)NC(=O)C2N1Nc1ccc(Cl)cc1Cl (stereo not given) | 2.42 | 0.32 | 0.474 | -0.0628 | 0.413 | -0.596 | -1.16 | -0.654 | 0.87 | -1.31 (inactive) | -0.188 | -1.19 (inactive) | -0.441 (inactive) | 0.819 (inactive) | -0.123 (inactive) | 0.27 | 0.166 | -0.58 | 0.571 | -0.614
CC(C)c1ccc(NN2C(C(O)C(C)C)C=CC3C(=O)N(c4ccccc4)C(=O)C32)cc1 (stereo not given) | 1.66 | 1.26 | 0.811 | 1.04 | 0.754 | 0.013 | -0.81 | 0.172 | 1.12 | -1.73 (inactive) | 0.705 | -0.135 (inactive) | -0.202 (inactive) | 0.0569 (inactive) | -0.241 (inactive) | 1.44 | 0.722 | -0.317 | 0.431 | -0.316
CN1C(=O)[C@]2(CCS(=O)(=O)c3ccccc3)N=C(c3ccc(OCCCO)cc3)O[C@@H]2c2ccccc21 | 2.44 | 1.27 | 1.26 | 0.495 | 1.47 | 0.699 | 1.87 | 0.34 | 0.318 | -1.76 (inactive) | 0.088 | -3.67 (inactive) | 1.24 (inactive) | 1.34 (inactive) | -0.547 (inactive) | 0.294 | 0.174 | 0.0148 | 1.16 | 1.54
O=C1NC(=O)C2C1C=CC(C(O)c1ccc(F)cc1)N2Nc1ccccn1 (stereo not given) | 0.842 | 0.399 | 0.113 | 0.796 | 0.269 | 0.0568 | -0.108 | -0.269 | 0.118 | -0.855 (inactive) | -0.138 | 0.74 (inactive) | -1.36 (inactive) | -0.136 (inactive) | 0.0662 (inactive) | -0.0345 | -0.0645 | 0.286 | 0.0123 | 0.123
NC(=O)NCC#Cc1ccc2c(c1)[C@]1(C(=O)N2)[C@H](C(=O)N2CCCCCCC2)[C@H]2C(=O)O[C@H](c3ccccc3)[C@H](c3ccccc3)N2[C@@H]1c1ccc(O)cc1 | 0.0328 | 1.01 | 0.568 | 0.879 | 1.52 | 1.15 | -1.16 | 0.784 | 1.15 | -0.161 (inactive) | 0.399 | 0.33 (inactive) | -0.209 (inactive) | 0.0695 (inactive) | -0.745 (inactive) | 1.05 | 1.51 | 0.529 | 0.676 | 1.22
CC1CC/C=C\[C@H]2OC34C=CCN(c5ccc(Cl)cc5)C(=O)[C@H]3N(CCCO)C(=O)[C@]4(C)C2C(=O)O1 (stereo not given in full) | -0.567 | -0.796 | -0.444 | -1.67 | -0.6 | -1.2 | 0.58 | -0.157 | -1.34 | -0.0112 (inactive) | -0.785 | -0.0438 (inactive) | 1.63 (inactive) | 0.988 (inactive) | 0.22 (inactive) | -1.02 | -0.253 | -2.1 | -0.989 | 0.424
CCOC(=O)C1=C[C@@H](C(C)(C)C)N(S(=O)(=O)c2ccc(C)cc2)[C@H]1c1ccccc1Cl | 1.31 | 1.2 | 0.393 | 0.776 | 0.953 | 0.119 | 3.94 | 0.386 | 1.18 | 0.927 (inactive) | 0.548 | -3.79 (inactive) | 1.6 (inactive) | 0.986 (inactive) | 1.53 (inactive) | 1.11 | 0.029 | 0.296 | 0.315 | 0.577
